From PubChem BioAssay (NCI) come the findings set out here.

Holding throughout (assay): NCI-60 one-dose screen, 48 h (100 = growth as untreated, 0 = no growth, -100 = all killed)
Holding throughout (conditions): 10 µM unless noted

The subject of experiment [1] is SNB-75 CNS.
Experiment [2] deals with SNB-19 CNS.
Experiment [3] relates to U251 CNS.
Experiment [4] deals with PC-3 prostate.
For experiment [5], the system named is SK-MEL-5 melanoma.
Experiment [6] concerns UACC-62 melanoma.
In experiment [7] the test system is LOX IMVI melanoma.
Experiment [8] deals with SK-MEL-28 melanoma.
Experiment [9] deals with SK-MEL-2 melanoma.
The subject of experiment [10] is EKVX NSCLC.
Experiment [11] concerns SN12C renal.
Experiment [12] has as its system UO-31 renal.
Experiment [13] relates to TK-10 renal.
Experiment [14] relates to ACHN renal.
In experiment [15] the test system is CAKI-1 renal.
The subject of experiment [16] is A498 renal.
Experiment [17] concerns CCRF-CEM leukemia.
The test system of experiment [18] is MOLT-4 leukemia.
Experiment [19] relates to SR leukemia.
For experiment [20], the system named is HT29 colon.

Each structure is given as a SMILES string. About 83,000 compounds went through this panel and 20% of them were active in at least one assay; those are over-represented in the sample as a whole.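 Method: cells in 96-well plates; compound added at one concentration; 48 h incubation; percent growth measured; values under 10 scored active.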 Unmarked numbers belong to inactive results. Calls of active or inactive are those of the source.

For `Cn1c(N)c(N=O)c(=O)[nH]c1=O`, the growth in [1] is 97%; in [2] it was 105%; in experiment [3], 95.9%; in [4] it was 98.7%; in experiment [5] it was 102%; in [6], 103%. The growth in experiment [7] was 102%; in [8], 108%; in [9] it was 97.8%; in experiment [10], 98%; in [11], 101%; in [12], 82.5%. Besides, the growth in experiment [13] was 101%; in experiment [14] it was 100%; in experiment [15], 108%; in experiment [16] it was 111%; in experiment [17] it was 91.1%; in [18], 96.3%. The growth in experiment [19] is 97.6%.

Consider `CCOC(=O)C(C(C)=O)c1nc2sc3cc(Cl)ccc3n2c(=N)c1C#N` (centres undefined), for which the growth is 34.5% in [1]; 89.6% in experiment [2]; 86.2% in [3]; 72.5% in [4]; 73.9% in experiment [5]; 67.8% in [6]. Also, the growth in [7] is 97.2%; in experiment [8] it was 69.8%; in experiment [9], 74.1%; in experiment [10], 73.6%; in [11], 85.9%; in experiment [12] it was 76.1%. Also, the growth in [13] was 157%; in experiment [14] it was 109%; in [15], 91.6%; in [16] it was 101%; in [17] it was 163%; in [18], 44.9%. In addition, in experiment [19], the growth is 60.3%.

For the molecule `COc1ccc(-c2c(N)noc2-c2cc(OC)c3c(c2)OCCO3)cc1`, the growth in experiment [20] is 8.42% (active); in experiment [2], 46.2%; in experiment [3] it was 25.5%; in experiment [4], 26.8%; in experiment [5], -21.3% (active); in experiment [6] it was 32.7%. Besides, the growth in experiment [7] was 19.6%; in [9], 49.9%; in experiment [10], 37.1%; in experiment [11], 30.8%; in experiment [12] it was 41%; in experiment [13], 77.8%. The growth is 22.3% in experiment [14]; 45.4% in experiment [15]; 2.33% (active) in [16]; 13.4% in experiment [17]; 10.3% in experiment [18]; 11.6% in [19].

For the molecule `COc1ccc(C2CC(c3ccc(OC)c(OC)c3)=NN2C(=O)c2cc(OC)c(OC)c(OC)c2)cc1` (centres undefined), the growth in experiment [20] was -1.1% (active); in [2], 38.9%; in experiment [3] it was 26%; in experiment [4] it was 30.5%; in [5] it was 5.8% (active); in [6] it was 41.9%. Further, the growth in experiment [7] is 36.1%; in experiment [8], 70.5%; in experiment [9] it was 12.6%; in experiment [10], 48.2%; in experiment [11], 41.5%; in experiment [12], 21.1%. Moreover, the growth was 18.4% in [13]; 48.7% in [14]; 12.1% in [15]; 24.3% in [17]; 47.1% in experiment [18]; 20.6% in [19].

For the molecule `COc1ccc(-c2cncn2-c2ccc(-c3nc4cc(OC)c(OC)c(OC)c4s3)cc2)cc1N`, the growth in [20] is 43.7%; in [2] it was 72.1%; in experiment [3], 56.3%; in experiment [4] it was 30.1%; in experiment [5] it was 26.9%; in [6], 53.7%. The growth was 62.4% in experiment [7]; 78.5% in experiment [8]; 58.4% in experiment [10]; 72.4% in [11]; 16.1% in [12]; 83.3% in experiment [13]. The growth is 59.6% in [14]; 30.4% in [15]; 45.9% in experiment [17]; 40% in experiment [18]; 43.4% in experiment [19].

With `O=C1N(C2CCCCC2)C(=O)N1C1CCCCC1`, the growth was 44.9% in [20]; 68.6% in experiment [2]; -3% (active) in experiment [4]; 16.9% in experiment [5]; 38.9% in [6]; 31% in [7]. In addition, the growth in [9] was -7.37% (active); in experiment [10], 51.3%; in [11], 49.9%; in [13], 8.07% (active); in experiment [14] it was 11.4%; in experiment [15], 28.7%. In addition, the growth in experiment [16] is -11.9% (active); in [17] it was 4.67% (active); in experiment [18], 15.7%; in [19], 46.6%.

As to `CCC(C)CC(CC)NCCN1CCN(C(CC)CC(C)CC)C1=S` (centres undefined), the growth in experiment [20] was -24.6% (active); in experiment [2], 47.1%; in experiment [3] it was 25.2%; in experiment [6], 23.9%; in experiment [7], -0.0423% (active); in [8], 20.3%. Moreover, the growth in experiment [9] was 94.1%; in experiment [10] it was 23%; in [11], 36.9%; in experiment [12], 41.4%; in experiment [13] it was 58.5%; in experiment [14], 52.4%. The growth in experiment [15] was 59.6%; in experiment [16], 61.9%; in [17] it was 24.3%; in experiment [18], 38.5%.

`C[C@]12C[C@H](O)[C@H]3[C@@H](CCC4=CC(=O)CC[C@@]43C)[C@@H]1CC[C@@H]2C(=O)CO`: the growth in experiment [1] was 78.5%; in [2] it was 95.6%; in experiment [3], 93.5%; in experiment [4], 97.3%; in experiment [5], 91%; in [6] it was 91.4%. For the same molecule, the growth in experiment [7] was 97.7%; in experiment [8] it was 102%; in experiment [9], 93.4%; in experiment [10] it was 80.7%; in experiment [11], 79.9%; in [12], 89.6%. In addition, the growth is 108% in [13]; 95.8% in experiment [14]; 101% in experiment [15]; 43.5% in experiment [16]; 78.1% in [17]; 116% in [18]. In addition, in experiment [19], the growth is 111%.

For the molecule `CC(=O)Oc1ccc(C2OC(c3ccc4ccccc4c3OC(C)=O)=NN2C(C)=O)c(OC(C)=O)c1` (centres undefined), the growth in [20] was 27.2%; in [2], 36.9%; in experiment [3], 13.2%; in experiment [4] it was 24.5%; in [5], -9.16% (active); in [6], -11.8% (active). Besides, the growth in [7] was 4.67% (active); in experiment [8] it was 37.9%; in experiment [9], 13%; in [11] it was 21.8%; in [12], 7.69% (active); in experiment [13], 34.4%. Also, the growth in experiment [14] was 21.2%; in experiment [15] it was 18.7%; in experiment [16], 35%; in experiment [17], 7.23% (active); in [18], 2.64% (active).
